The list is not random: actives were taken first. Their share in the collection is about 2.9%.
Mtb FBA inh: inhibits M. tuberculosis FBA enzyme. purified M. tuberculosis FBA, fluorescence read-out. AID 588726. inhibition, % at 1 µM. 360,000 tested, 2.3% active. P9WQA3;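 note: 0% = vehicle and 100% = reference inhibitor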
Target sequence (P9WQA3 whole entry, looked up): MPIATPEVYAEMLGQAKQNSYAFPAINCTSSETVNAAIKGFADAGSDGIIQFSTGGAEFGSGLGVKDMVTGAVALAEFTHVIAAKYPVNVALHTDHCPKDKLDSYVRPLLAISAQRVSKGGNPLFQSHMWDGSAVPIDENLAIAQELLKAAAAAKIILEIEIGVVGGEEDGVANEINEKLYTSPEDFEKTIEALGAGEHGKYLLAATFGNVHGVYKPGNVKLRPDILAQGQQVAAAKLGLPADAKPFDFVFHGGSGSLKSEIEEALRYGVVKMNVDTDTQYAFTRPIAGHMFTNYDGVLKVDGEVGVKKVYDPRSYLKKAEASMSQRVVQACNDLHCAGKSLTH
Mtb hypoxia inh: reduces hypoxia-regulated biosensor signal in M. tuberculosis. M. tuberculosis hypoxia-regulated fluorescent reporter, fluorescence. fluorescence inhibition, % (test concentration not listed). 300,000 tested, 0.1% active; in the data active = fluorescence inhibition mostly above about 23%, no sharp cut-off; inactive = mostly below about 17%
FadD28 binding: inhibitors of Mycobacterium tuberculosis FadD28 bisubstrate binding; FadD28 bisubstrate probe binding, fluorescence polarization; inhibition, % at 12.5 µM; 360,000 tested, 0.22% active; in the data active = inhibition above about 8.5%, passing the limit was not always enough; inconclusive = no clear call, values can overlap the other calls
GDH-TPI counter-1: GDH-TPI coupled enzyme inhibition counter-screen; inhibition, % at 4.8 µM; AID 588335; GDH-TPI coupled enzyme counterscreen, NADH absorbance; 360,000 tested, 1.2% active; in the data active = inhibition above about 30%;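 note: 0% = DMSO wells and 100% = wells lacking the enzyme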
Mtb BioA inh: blocks M. tuberculosis BioA enzyme activity; purified M. tuberculosis BioA enzyme, plate reader; inhibition, % at 9.99 µM; 360,000 tested, 0.096% active; AID 602481; in the data active = inhibition above about 40%; inconclusive = no clear call, values can overlap the other calls
Mtb FBA confirm: confirmation of M. tuberculosis fructose-bisphosphate aldolase inhibitors. purified M. tuberculosis FBA, fluorescence read-out. 5,600 tested, 78% active. AID 651616. shares compounds with Mtb FBA inh. inhibition, % at 1 µM;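 note: 0% = vehicle wells and 100% = reference inhibitor wells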
GDH-TPI counter-2: counter-screen for M. tuberculosis FBA inhibitors: GDH-TPI coupled enzyme inhibition; shares compounds with Mtb FBA inh; 5,600 tested, 81% active; inhibition, % at 1 µM; GDH-TPI coupled enzyme counterscreen, fluorescence; in the data active = inhibition above about 10%
Numbers without * were called inactive; ? = inconclusive; · = no result shown; + = active, no number. Cut-off read from the data, not from the text of the source, unless noted: active = inhibition above about 27%; inactive = the rest.

SMILES | Mtb FBA inh | Mtb hypoxia inh | FadD28 binding | GDH-TPI counter-1 | Mtb BioA inh | Mtb FBA confirm | GDH-TPI counter-2
Clc1ccc(CNc2cnccn2)cc1 | 71* | 8 | -1 | 7 | -2 | 125* | 92*
CNc1ccc2ncc(-c3ccccc3NC(C)=O)n2n1 | 47* | · | 0 | 7 | 0 | 0 | -4
COc1ccc(-c2oc3ccc(N4CCOCC4)cc3c2C#Cc2ccc(N)cc2)cc1 | 44* | 1 | 1 | 10 | -2 | 49* | 48*
COc1ccc(NC(=O)/C(C#N)=C/c2ccc(Br)o2)cc1 | 0 | 2 | 1 | 21 | -1 | · | ·
COc1ccc(-c2nc3ncnn3cc2C)cc1F | 73* | -6 | 0 | -4 | 14 | + | +
CO[C@H]1CC[C@H]2CCN(C)C(=O)CC3(CCCCC3)CN(C)C(=O)c3cc(C#N)ccc3OC[C@H]1O2 | · | · | · | · | -2 | · | ·
Cc1ccc2[nH]c(=O)c3cc(C(=O)NCCN4CCN(C)CC4)sc3c2c1 | 49* | · | -3 | 22 | -1 | 196* | 159*
COc1cccc(C(=O)N2CCN(c3ccc(N4CCOCC4)nn3)CC2)c1 | 29* | -6 | 0 | -4 | · | 0 | 0
Oc1ccc(C=Nc2cccc3ncccc23)c(O)c1 | -6 | 1 | -2 | 15 | 0 | · | ·
O=C(COc1ccc2c(c1)oc(=O)c1ccccc12)NCCN1CCOCC1 | 91* | 12 | -3 | 5 | 1 | 128* | 105*
COc1ccc(C=NNC2=NCCCCC2)c(OC)c1 | · | 10 | · | · | · | · | ·
COc1ccccc1CN1Cc2cccc3c2C(CC1=O)C(O)C(O)C3 (stereo not given) | · | 3 | · | · | · | · | ·
CCCCn1nc2cc(C(=O)NCC34CC5CC(CC(C5)C3)C4)ccc2c1OC | 31* | 3 | 0 | 8 | -1 | 57* | 43*
O=C(Nc1ccc2c(c1)OCO2)C1CCCN1S(=O)(=O)c1cccc2cccnc12 (stereo not given) | · | 2 | · | · | · | · | ·
COP(=O)(OC)c1nc(-c2ccccc2)oc1NCc1ccccc1 | 107* | 2 | -1 | 5 | · | 86* | 70*
Cc1cccc(OCC(=O)N/N=C/C=C/c2ccco2)c1 | 0 | · | 0 | 10 | -3 | · | ·
CCCc1cc(=O)[nH]c2nnc(SCC(=O)NC3CCCC3)n12 | 3 | 4 | -3 | -6 | · | · | ·
Nc1c(C(=O)NCCN2CCOCC2)c2nc3ccccc3nc2n1-c1cccc(F)c1 | 104* | 15 | -3 | 23 | 3 | -5 | -6
Cc1noc(C)c1S(=O)(=O)Nc1ccc2c(c1)C(=O)N([C@H](C)CO)C[C@@H](C)[C@H](CN(C)S(=O)(=O)c1c(C)noc1C)OCCCC[C@@H](C)O2 | · | · | · | · | 0 | · | ·
CCCCCC(=O)Nc1cccc(-c2nc3ncccc3o2)c1 | 41* | 5 | -3 | 8 | 16 | 72* | 61*
O=C(C[C@@H]1C=C[C@@H](NC(=O)Nc2ccc3c(c2)OCO3)[C@H](CO)O1)NCc1ccc(F)cc1 | · | · | · | · | -1 | · | ·
O=C(COc1ccc2c3c(c(=O)oc2c1)CCCC3)NCCN1CCOCC1 | 48* | -2 | -1 | 15 | 0 | -1 | -2
CN(C)/C=C/C(=O)c1ccc(Oc2ccccc2)cc1 | 7 | -6 | -2 | 22 | -1 | · | ·
O=C(C[C@H]1CC[C@H](NC(=O)CCN2CCCCC2)[C@H](CO)O1)NCc1ccc(Cl)c(Cl)c1 | · | · | · | · | 1 | · | ·
N#CC(=Cc1ccncc1)c1nc2ccccc2[nH]1 | · | 7 | · | · | · | · | ·
COC(=O)Cc1ccc(OCc2ccc(Cl)nc2)cc1 | 53* | -10 | -1 | -5 | -1 | 148* | 102*
C#CCOC(=O)/C(=C/C=C/c1ccccc1)NC(=O)c1ccccc1 | -2 | 6 | -6 | 23 | -1 | · | ·
CCN1CCN(C(=O)Nc2cccc3ccccc23)CC1 | 44* | 12 | -3 | 1 | 1 | 71* | 72*
O=C(CCCCCN1C(=O)c2cccc3cccc(c23)C1=O)NCCO | 36* | 14 | -2 | 6 | · | 90* | 74*

Screens (PubChem)
